Screening data as filed in PubChem BioAssay.
TrxR1 substrate = substrates of rat thioredoxin reductase 1; O89049; Potency, µM (doses to about 114 µM), for the others: at the highest dose activity change, negative = substrate turnover; purified TrxR1 substrate turnover, NADPH consumption readout; AID 588456; 390,000 tested, 0.01% active; note: potency is the fitted concentration of half-maximal effect; nearly all actives have a fitted effect of over 50% in size
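Rat TrxR1, dispensed at 90 nM, was prereduced with 400 uM NADPH (final) for 5 min at ~22 deg C, then incubated with compound 15 min before 400 uM selenite. A first-read NADPH fluorescence drop versus no-compound background flagged substrates.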
rTrxR1 inhibitor = blocks rat thioredoxin reductase 1 | Potency, µM (titrated, usually from 114 µM), inactives show at the top dose activity change, negative = inhibition, usual class: inhibitors | O89049 | recombinant rTrxR1, NADPH fluorescence consumption, selenite substrate | 390,000 tested, 1% active; note: potency is the fitted concentration of half-maximal effect; nearly all actives have a fitted effect of over 65% in size
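Rat TrxR1 (90 nM in the dispensed reagent) was pre-reduced with 400 uM NADPH for 5 min at room temperature, then incubated with compound for 15 min. After 400 uM selenite was added, NADPH fluorescence (Ex 340/Em 450 nm) was followed for 8 min.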
USP1 inh = inhibitors of human USP1/UAF1 deubiquitinase | O94782 | recombinant USP1/UAF1, Ub-Rhodamine cleavage fluorescence | Potency, µM (top dose mostly 57.1 µM), inactives show top-dose activity change, negative = inhibition, usual class: inhibitors | 390,000 tested, 0.23% active | AID 743255; note: potency is the fitted concentration of half-maximal effect; nearly all actives have a fitted effect of over 60% in size
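High-throughput fluorogenic screen: 1nM USP1/UAF1 complex, Ub-Rho substrate 150nM final, 50mM HEPES pH 7.8 with 0.5mM EDTA, 0.1 mg/ml BSA, 1mM TCEP and 0.01% Tween-20.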
GALK inh = blocks human galactokinase activity; AID 1868; 270,000 tested, 0.007% active; Purified GALK, Kinase-Glo residual ATP luminescence; Potency, µM (doses to about 57.5 µM), inactives show at the highest dose activity change, negative = inhibition, hits mostly inhibitors; note: potency is the fitted concentration of half-maximal effect
Target sequence (P51570 whole entry, looked up): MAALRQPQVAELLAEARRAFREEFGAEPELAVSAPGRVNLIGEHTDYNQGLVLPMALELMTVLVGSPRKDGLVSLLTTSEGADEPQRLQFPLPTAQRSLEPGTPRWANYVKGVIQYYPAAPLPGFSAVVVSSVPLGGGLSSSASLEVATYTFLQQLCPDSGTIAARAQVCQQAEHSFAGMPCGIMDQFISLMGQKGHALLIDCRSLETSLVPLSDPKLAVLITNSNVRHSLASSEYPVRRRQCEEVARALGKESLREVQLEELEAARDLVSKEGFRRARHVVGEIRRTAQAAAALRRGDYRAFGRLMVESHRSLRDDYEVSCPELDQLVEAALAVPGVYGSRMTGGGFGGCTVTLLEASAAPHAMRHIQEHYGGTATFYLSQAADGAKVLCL
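5 nM enzyme, 35 uM ATP, 100 uM galactose, 20 mM HEPES pH8.0, 5 mM MgCl2; 1 h RT; residual ATP by Kinase-Glo Plus luminescence, qHTS format.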
FBPA coupling cs = counter-screen for Giardia aldolase inhibitors: coupling enzyme system. coupling enzyme system counterscreen, AmpLite Red fluorescence. activity change, negative = inhibition, % at 58.2 µM, hits read low. AID 2472. 290,000 tested, 0.67% active; in the data active = activity change below about -30%
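Final compound at 57.5 uM, incubated 10 min at RT with coupling enzyme reagent (glyceraldehyde-3-phosphate), then 20 min with substrate and AmpLite Red detection. Fluorescence read at 525/598 nm; tests interference with the coupling assay, not aldolase inhibition.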
* = called active by the depositor; ? = inconclusive; . = not tested or not shown; [ ] = another dose, or the depositor's remark. An excerpt weighted towards active compounds, which were near 1.5% of everything screened. Unless noted, calls come from the whole dose curve; as a rule, active = well fitted curve in the direction sought with a large enough effect; inconclusive = small, poorly fitted or top-dose-only effect, or another doubt; inactive = no such curve, though single readings can be large; an effect the other way counts as inactive or inconclusive. % is set by controls: 0 for no effect and ±100 for the full control effect.

SMILES | TrxR1 substrate | rTrxR1 inhibitor | USP1 inh | GALK inh | FBPA coupling cs
CCC1=[N+](C)CCn2c(C)ccc21 | 6.4%[57.1 µM] | 0.0%[57.1 µM] | -10.6% | -1.4% | -1.4
CC(C)CSC1=NSC2=NC(=O)/C(=C\c3ccccc3)C(=N)N12 | 0.3% | -12.8% | -7.9% | -1.6% | 6.0
Cc1c(Nc2cc(Cl)c3nonc3c2[N+](=O)[O-])c(=O)n(-c2ccccc2)n1C | -6.7%[57.1 µM] | 0.631µM* | -6.4% | -1.4% | -5.7
CC[C@H](C)[C@H](NC(=O)[C@H](CCCNC(=N)N)NC(=O)[C@@H](NC(=O)[C@H](CCCNC(=N)N)NC(=O)[C@H](CCCCN)NC(=O)[C@H](CCCNC(=N)N)NC(=O)[C@@H](NC(=O)[C@H](CC(N)=O)NC(=O)[C@@H](N)CS)[C@@H](C)O)[C@@H](C)CC)C(=O)N[C@@H](CCC(N)=O)C(=O)N[C@@H](CCCNC(=N)N)C(=O)NCC(=O)N1CCC[C@H]1C(=O)NCC(=O)N[C@@H](CCCNC(=N)N)C(=O)N[C@@H](C)C(=O)N[C@@H](Cc1ccccc1)C(=O)N[C@H](C(=O)N[C@H](C(=O)N[C@H](C(=O)NCC(=O)N[C@@H](CCCCN)C(=O)O)[C@@H](C)CC)[C@@H](C)O)C(C)C | . | . | . | . | 0.3
COc1cccc(CC(=O)N2CCc3nc(-c4ccccc4)c4c(c3C2)CO[C@@H](C)C4)c1 | . | . | . | . | 0.1
Cc1cc(=O)n(CC(C)C)c(O)c1C#N | 9.5%[57.1 µM] | -0.2%[57.1 µM] | ? | -2.1% | -32.8*
Cn1nnc2c(NCc3ccco3)ncnc21 | -0.7% | ? | . | . | .
CCOC(=O)c1nn(-c2ccc(C)cc2)c(=O)c2c(N)scc12 | -15.8% | 4.4% | ? | -3.1% | -54.8*
COCc1cc(O)c(O)c(O)c1-c1c(COC)cc(O)c(O)c1O | -9.3% | 14.1µM* | . | . | -48.9*
Cc1cc(C)cc(C(=O)NC(=S)Nc2cccnc2)c1 | 4.1% | 44.7µM* | -22.4% | 6.1% | .
Cc1ccc(-c2cc(C3C4C=CCC(C)C4C(=O)N3Cc3ccccc3)ccc2F)cc1 (stereo not given) | -10.8% | 2.8% | . | . | 0.2
CC[n+]1c(/C=C(\C)OC)sc2ccccc21 | -9.7% | -1.1% | -16.8% | -0.7% | -1.9
COc1ccc(-c2oc3ccccc3c2C(=O)Oc2ccccc2)cc1 | 203.1%[57.1 µM] | 15.8µM* | -20.1% | . | -0.5
CCC(C)NC(=O)CSc1nc2ccc(N3CCOCC3)cc2c(=O)n1CCc1ccccc1 (stereo not given) | . | . | . | -1.6% | -22.1
O=C(CCl)N1CCN(C(=O)C2COc3ccccc3O2)CC1 (stereo not given) | 4.5% | 28.2µM* | -5.6% | . | .
Cc1ccc(SCCC(=O)N/N=C/c2cccnc2)cc1 | -4.3% | 16.2% | -3.3% | 10.7% | -31.5*
COc1ccc(S(=O)(=O)N2CCN(C(=O)C3COc4ccccc4O3)CC2)cc1 (stereo not given) | -3.5% | 50.1µM* | -9.7% | . | .
COc1ccc(F)cc1S(=O)(=O)NCC(c1ccco1)S(=O)(=O)c1ccc(F)cc1 (stereo not given) | -5.8%[57.1 µM] | 0.891µM* | -25.6% | . | .
Cc1cc2nc3c(=O)[nH]c(=O)[nH]c3nc2c([N+](=O)[O-])c1N | -18.2% | -10.2% | ? | 4.3% | -30.0*
COC(=O)c1sc(-c2ccc(Cl)cc2)cc1NC(=O)c1ccccc1C(=O)O | 2.9%[57.1 µM] | 18.5%[57.1 µM] | -19.3% | -4.1% | 10.3
NC1C(N)C(N)C1N (stereo not given) | 5.7% | 11.2% | . | . | .
Cc1ccc(/C=C/C(=O)Nc2ccc(S(N)(=O)=O)cc2)o1 | 4.0%[57.1 µM] | 5.01µM* | -19.1% | 3.1% | 0.8
CCOc1ccc(C(=O)NCc2ccncc2)cc1 | 6.1%[57.1 µM] | 8.4%[57.1 µM] | 4.6% | 4.3% | 1.7
NC(=O)c1ccc(NC(=O)COC(=O)/C=C/c2ccc(Br)o2)cc1 | -5.1% | 44.7µM* | -8.9% | . | .
Cc1ccc(NC(=S)NNc2ccc([N+](=O)[O-])cc2S(=O)(=O)Nc2ccccc2C(=O)O)cc1C | -10.1% | ? | -20.9% | -4.2% | 0.3
SMILES | TrxR1 substrate | rTrxR1 inhibitor | USP1 inh | GALK inh | FBPA coupling cs
O=C1COc2ccc(C(=O)COC(=O)c3ccc([N+](=O)[O-])cc3Cl)cc2N1 | -11.0% | 50.1µM* | -21.3% | . | .
CC1=CC(C)(C)Nc2ccc(OC(=O)CN3C(=O)c4ccccc4C3=O)cc21 | -1.7% | -8.5% | ? | . | -2.4
O=C(Nc1ccc(N2CCOCC2)c(Cl)c1)c1cc2ccccc2o1 | -4.3% | 7.5%[2.29 µM] | -19.1% | -5.6% | -33.4*
O=c1[nH]nc(-c2ccc([N+](=O)[O-])o2)c(=O)[nH]1 | -5.2% | 12.6µM* | -14.6% | . | .
CCOC(=O)/C(=C/c1c(C)n(C)c2ccc([N+](=O)[O-])cc12)C(C)=O | -11.5% | 44.7µM* | ? | -3.1% | -13.3
Cc1ccc(NC(CC(=O)c2ccccc2)c2ccc(F)cc2)cc1 (stereo not given) | -12.4% | -10.4% | -16.2% | -0.2% | -5.8
Clc1ccc(C2Nc3cccc4cccc(c34)N2)cc1 | 4.5% | 35.5µM* | -25.2% | -3.2% | -4.6
O=C(NC(=S)Nc1nc(-c2cccc([N+](=O)[O-])c2)cs1)c1cc(Cl)ccc1Cl | 3.0%[57.1 µM] | 28.2µM* | -6.8% | 5.9% | 1.2
CCCCN1C(=O)C2Cc3c([nH]c4ccccc34)CN2C1=S (stereo not given) | 10.2% | -13.4%[57.1 µM] | 25.1µM* | 6.8% | -7.2
CCOc1c2c(c(-c3ccc4c(c3)OCO4)c3cc(OC)c(OC)cc13)C(=O)OC2 | 16.8% | 5.3% | . | . | .
CCCCCCCC/C=C\CCCCCCCCCCCC(=O)O | . | . | . | . | 11.8
C[C@@H]1[C@H](c2ccccc2)OCCS(=O)(=O)N1Cc1ccccc1Br | 1.4% | 28.1% | . | . | .
COC(=O)C1=C(C(=O)OC)[C@@H]2Nc3ccccc3[C@@]23C[C@@H](C(=O)OC)N(S(=O)(=O)c2ccc(Br)cc2)C3=N1 | . | . | . | . | 1.9
N/C(=C\c1ccccc1)c1ccncc1 | -7.8% | -16.4% | . | . | .
COc1cccc(CNS(=O)(=O)c2ccc(S(=O)(=O)N3CCCC3)cc2)c1 | 2.4%[57.1 µM] | -0.3%[57.1 µM] | 2.2% | 0.4% | -53.4*
c1csc(CNc2ccc3c(c2)OCCO3)c1 | -8.8% | ? | -9.5% | 0.1% | -31.0*
COc1cccc2cc(C(=O)C3=C(O)C(=O)N(Cc4ccco4)C3c3cccnc3)oc12 (stereo not given) | -15.8% | ? | -14.0% | -3.6% | 8.2
CCn1c(SCC(=O)N/N=C/C=C/c2ccco2)nc2ccccc21 | -9.0% | 44.7µM* | -19.4% | -2.6% | -6.9
CCc1ccc2[nH]c(=O)c(CN(Cc3ccccc3)Cc3nnnn3Cc3ccco3)cc2c1 | -1.0% | -23.6% | -31.8% | 2.1% | -0.9
CCC(=O)N(CC)C1=C(O)c2ccccc2C(=O)C1=O | -22.9% | 1.12µM* | 25.1µM* | 2.7% | -60.9*
